# Assay results: the supplement of paper PMC11219838
# Test system: Ditylenchus dipsaci
# Assay: proportion of mobile D. dipsaci (mixed stage) relative to DMSO control (fraction of DMSO control); higher = more viable, less nematicidal, active = 0.86 or less; extreme values may be limits of the assay
# Conditions: 60 µM; 5 days; temperature: 20 °C
# How it was run: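 Mobility, expressed relative to DMSO controls, is the mean of two biological replicates. The test organisms were D. dipsaci grown on pea plants in Gamborg B-5 agar and extracted into water by filter funnel, with about 20 added per well of a 96-well plate in distilled water. Compound was pinned to 60 µM final (0.6% v/v DMSO), plates were sealed and shaken at 200 rpm for 5 days at 20 °C, and mobile worms were scored under a microscope once 2 µL 1 M NaOH had been added.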
row,SMILES,proportion of mobile D. dipsaci
1,Cc1ccc(C)c(OCc2nc(-c3ccccc3Cl)no2)c1,1 (inactive)
2,O=S(=O)(CCC(F)=C(F)F)c1ncc(Cl)s1 [fluensulfone],1 (inactive)
3,Clc1ccccc1-c1noc(COc2ccc(Br)cc2)n1,1 (inactive)
4,COc1ccc(-c2noc(CSc3nc4cc(C)ccc4[nH]3)n2)cc1,1 (inactive)
5,CCn1c(SCc2nnc(-c3ccccc3)o2)nnc1-c1ccco1,1 (inactive)
6,Cc1ccc(OCc2nc(-c3ccccc3Cl)no2)cc1C,1 (inactive)
7,COc1ccc(C(=O)CSc2nnc(-c3cccc4ccccc34)o2)cc1,1 (inactive)
8,COc1cccc(-c2nnc(SCC(=O)Nc3cccc(C(F)(F)F)c3)o2)c1,1 (inactive)
9,COc1ccc(NC(=O)CSc2nnc(-c3ccccc3C)o2)cc1,1 (inactive)
10,Cc1cc(Cl)ccc1OCc1nc(-c2ccncc2)no1,1 (inactive)
11,Clc1cc(Br)ccc1OCc1nc(-c2ccccn2)no1,1 (inactive)
12,COC(=O)c1ccc(CSc2nnc(-c3ccc(OC)cc3)o2)cc1,1 (inactive)
13,Cc1cc(OCc2nc(-c3ccncc3)no2)c(C)c(C)c1Br,1 (inactive)
14,CCN(CC)C(=O)CSc1nnc(-c2cccc(Cl)c2)o1,1 (inactive)
15,Cc1cccc(-c2noc(-c3ccc4c(c3)OCO4)n2)c1,1 (inactive)
16,Cc1ccc(-c2nnc(SCC(=O)Nc3ccc(F)cc3)o2)cc1,1 (inactive)
17,Cc1ccc(NC(=O)CSc2nnc(-c3ccccc3)o2)cc1F,1 (inactive)
18,COc1ccccc1-c1nc(-c2ccc(Cl)cc2Cl)no1,1 (inactive)
19,CCc1ccc(OCc2nc(-c3cccnc3)no2)cc1,1 (inactive)
